Reference: PubChem BioAssay (Tox21)
Records with an inconclusive call do not appear. Active and inactive are the calls of the source. The call rests on the fitted dose curve; in most records, active means well fitted curve in the direction sought with a large enough effect in the repeat runs; inconclusive means weak or mixed curves; inactive means no such curve, though single readings can be large; an effect the other way counts as inactive or inconclusive.

Assays:
[1] = qHTS RealTime-Glo MT Cell Viability Assay in HepG2 cells - 40 hour (AID 1224870); further: nearly all actives have a fitted effect of over 50% in size
Summary of the method: (§1)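 Real-time viability: cells seeded at 600 per well together with NanoLuc and cell-permeant prosubstrate, compounds added after 5 h incubation. Luminescence tracked at 0, 8, 16, 24, 32 and 40 h of exposure.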

[2] = A CellTox Green Cytotoxicity Assay to monitor cytotoxicity in HEK293 cells - 40 hour (AID 1224871); further: nearly all actives have a fitted effect of over 45% in size
Summary of the method: (§2)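 Nonlytic real-time cytotoxicity: HEK293 + CellTox Green reagent plated, 5 h preincubation, pintool compound addition (23 nL in DMSO), 37 C for 40 h, fluorescence measured at successive time points.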

[3] = qHTS RealTime-Glo MT Cell Viability Assay in HEK293 cells - 16 hour (AID 1224872); further: top concentration of the series differs between compounds; nearly all actives have a fitted effect of over 50% in size
Summary of the method: (§3)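 Homogeneous bioluminescent viability format in HEK293 cells (600 cells/well). Following 5 h at 37 C/5% CO2, 23 nL compound was pintooled; the signal was measured repeatedly during 40 h incubation.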

[4] = qHTS RealTime-Glo MT Cell Viability Assay in HepG2 cells - 8 hour (AID 1224873); further: nearly all actives have a fitted effect of over 55% in size
Summary of the method: as §1

[5] = qHTS RealTime-Glo MT Cell Viability Assay in HEK293 cells - 40 hour (AID 1224874); conditions: RealTime-Glo luminescence; max response: hits give low values; further: nearly all actives have a fitted effect of over 50% in size
Summary of the method: (§4)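 Cells were seeded together with NanoLuc luciferase and a prosubstrate that viable cells reduce to a luciferase substrate. After a 5 h incubation at 37 C/5% CO2, compounds were added and luminescence was measured repeatedly during 40 h of treatment.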

[6] = A CellTox Green Cytotoxicity Assay to monitor cytotoxicity in HEK293 cells - 24 hour (AID 1224875); further: series mostly up to about 77 µM; nearly all actives have a fitted effect of over 45% in size
Summary of the method: as §2

[7] = A CellTox Green Cytotoxicity Assay to monitor cytotoxicity in HepG2 cells - 16 hour (AID 1224876); further: nearly all actives have a fitted effect of over 45% in size
Summary of the method: (§5)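 Read-out is fluorescence of a cyanine dye excluded from live cells that stains DNA of dead HepG2 cells, with signal proportional to cytotoxicity. Plates were read at 0, 8, 16, 24, 32 and 40 h after compound addition.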

[8] = qHTS RealTime-Glo MT Cell Viability Assay in HepG2 cells - 32 hour (AID 1224877); further: nearly all actives have a fitted effect of over 55% in size
Summary of the method: (§6)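 Cell number in HepG2 cultures estimated from NanoLuc luminescence generated by metabolic reduction of a prosubstrate by living cells. The homogeneous, nonlytic format allowed repeated reads at 0, 8, 16, 24, 32 and 40 h of compound exposure.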

[9] = A CellTox Green Cytotoxicity Assay to monitor cytotoxicity in HepG2 cells - 24 hour (AID 1224878); further: nearly all actives have a fitted effect of over 45% in size
Summary of the method: as §5

[10] = A CellTox Green Cytotoxicity Assay to monitor cytotoxicity in HepG2 cells - 40 hour (AID 1224879); further: nearly all actives have a fitted effect of over 40% in size
Summary of the method: as §5

[11] = qHTS RealTime-Glo MT Cell Viability Assay in HEK293 cells - 0 hour (AID 1224880)
Summary of the method: as §4

[12] = A CellTox Green Cytotoxicity Assay to monitor cytotoxicity in HEK293 cells - 32 hour (AID 1224881); further: nearly all actives have a fitted effect of over 40% in size
Summary of the method: as §2

[13] = A CellTox Green Cytotoxicity Assay to monitor cytotoxicity in HepG2 cells - 0 hour (AID 1224882); further: nearly all actives have a fitted effect of over 35% in size
Summary of the method: as §5

[14] = A CellTox Green Cytotoxicity Assay to monitor cytotoxicity in HepG2 cells - 32 hour (AID 1224883); further: nearly all actives have a fitted effect of over 50% in size
Summary of the method: as §5

[15] = A CellTox Green Cytotoxicity Assay to monitor cytotoxicity in HEK293 cells - 8 hour (AID 1224884); further: nearly all actives have a fitted effect of over 35% in size
Summary of the method: as §2

[16] = qHTS RealTime-Glo MT Cell Viability Assay in HepG2 cells - 16 hour (AID 1224885); further: nearly all actives have a fitted effect of over 50% in size
Summary of the method: as §6

[17] = qHTS RealTime-Glo MT Cell Viability Assay in HEK293 cells - 24 hour (AID 1224886)
Summary of the method: as §3

[18] = qHTS RealTime-Glo MT Cell Viability Assay in HEK293 cells - 8 hour (AID 1224887)
Summary of the method: as §4

[19] = A CellTox Green Cytotoxicity Assay to monitor cytotoxicity in HEK293 cells - 16 hour (AID 1224888); further: nearly all actives have a fitted effect of over 35% in size
Summary of the method: as §2

[20] = qHTS RealTime-Glo MT Cell Viability Assay in HepG2 cells - 0 hour (AID 1224889); further: nearly all actives have a fitted effect of over 50% in size
Summary of the method: as §6
On the % scale 0 is the no-effect control and ±100 the full control effect.

CCCc1cc(C(N)=S)ccn1
inactive: Potency [1] | Potency [2] | Potency [3] | Potency [4] | max response [5] 2.82% | Potency [6] | Potency [7] | Potency [8] | Potency [9] | Potency [10] | Potency [11] | Potency [12] | Potency [13] | Potency [14] | Potency [15] | Potency [16] | Potency [17] | Potency [18] | Potency [19] | Potency [20]

CCS(=O)(=O)c1ccc(OC)c(C(=O)OC)c1
inactive: Potency [1] | Potency [2] | Potency [3] | Potency [4] | max response [5] 5.71% | Potency [6] | Potency [7] | Potency [8] | Potency [9] | Potency [10] | Potency [11] | Potency [12] | Potency [13] | Potency [14] | Potency [15] | Potency [16] | Potency [17] | Potency [18] | Potency [19] | Potency [20]

CCN(CC)CCOCCOC(=O)C1(c2ccccc2)CCCC1
inactive: Potency [1] | Potency [2] | Potency [3] | Potency [4] | max response [5] -9.14% | Potency [6] | Potency [7] | Potency [8] | Potency [9] | Potency [10] | Potency [11] | Potency [12] | Potency [13] | Potency [14] | Potency [15] | Potency [16] | Potency [17] | Potency [18] | Potency [20]

CCc1ccc(O)c(OC)c1
inactive: Potency [1] | Potency [2] | Potency [3] | Potency [4] | max response [5] 4.24% | Potency [6] | Potency [7] | Potency [8] | Potency [9] | Potency [10] | Potency [11] | Potency [12] | Potency [14] | Potency [15] | Potency [16] | Potency [17] | Potency [18] | Potency [19] | Potency [20]

CC(NC(CCc1ccccc1)C(=O)O)C(=O)N1C(=O)N(C)CC1C(=O)O (centres undefined)
inactive: Potency [1] | Potency [2] | Potency [3] | Potency [4] | max response [5] -1.88% | Potency [6] | Potency [7] | Potency [8] | Potency [9] | Potency [10] | Potency [11] | Potency [12] | Potency [13] | Potency [15] | Potency [16] | Potency [17] | Potency [18] | Potency [19] | Potency [20]

N[C@H]1CN(c2c(F)cc3c(=O)c(C(=O)O)cn(C4C[C@H]4F)c3c2Cl)CC12CC2 (some centres undefined)
inactive: Potency [1] | Potency [2] | Potency [3] | Potency [4] | max response [5] 11.4% | Potency [6] | Potency [7] | Potency [8] | Potency [9] | Potency [10] | Potency [11] | Potency [12] | Potency [14] | Potency [15] | Potency [16] | Potency [17] | Potency [18] | Potency [19] | Potency [20]

CC1(C)CO[C@@H](CC(=O)O)CN1
inactive: Potency [1] | Potency [2] | Potency [3] | Potency [4] | max response [5] 4.58% | Potency [6] | Potency [7] | Potency [8] | Potency [9] | Potency [10] | Potency [11] | Potency [12] | Potency [13] | Potency [15] | Potency [16] | Potency [17] | Potency [18] | Potency [20]

NS(=O)(=O)c1ccccc1Cl
inactive: Potency [1] | Potency [2] | Potency [3] | Potency [4] | max response [5] -11.8% | Potency [6] | Potency [7] | Potency [8] | Potency [9] | Potency [10] | Potency [11] | Potency [12] | Potency [13] | Potency [14] | Potency [15] | Potency [16] | Potency [17] | Potency [18] | Potency [19] | Potency [20]

CCCCNC(=O)NCCCC
inactive: Potency [1] | Potency [2] | Potency [3] | Potency [4] | max response [5] -3.77% | Potency [6] | Potency [7] | Potency [8] | Potency [9] | Potency [10] | Potency [11] | Potency [12] | Potency [13] | Potency [14] | Potency [15] | Potency [16] | Potency [17] | Potency [18] | Potency [20]

CC[N+](C)(C)c1cccc(O)c1
inactive: Potency [1] | Potency [2] | Potency [3] | Potency [4] | max response [5] -7.12% | Potency [6] | Potency [7] | Potency [8] | Potency [9] | Potency [10] | Potency [11] | Potency [12] | Potency [14] | Potency [15] | Potency [16] | Potency [17] | Potency [18] | Potency [19] | Potency [20]

NC(=O)c1cn(Cc2c(F)cccc2F)nn1
inactive: Potency [1] | Potency [2] | Potency [3] | Potency [4] | max response [5] 4.6% | Potency [6] | Potency [7] | Potency [8] | Potency [9] | Potency [10] | Potency [11] | Potency [12] | Potency [13] | Potency [15] | Potency [16] | Potency [17] | Potency [18] | Potency [20]

COc1ccc2c(c1)c(CC(=O)OCC(=O)O)c(C)n2C(=O)c1ccc(Cl)cc1
inactive: Potency [1] | Potency [2] | Potency [3] | Potency [4] | max response [5] 5.11% | Potency [6] | Potency [7] | Potency [8] | Potency [9] | Potency [10] | Potency [11] | Potency [12] | Potency [15] | Potency [16] | Potency [17] | Potency [18] | Potency [19] | Potency [20]

N[C@@H](C(=O)N[C@@H]1C(=O)N2C(C(=O)O)=C(Cl)CS[C@H]12)c1ccccc1
inactive: activity change, negative = cytotoxic [1] 0.227% [at 6.97 µM] | cytotoxicity increase [2] 2.56% [at 6.97 µM] | activity change, negative = cytotoxicity [3] 12.8% [at 6.97 µM] | viability change, negative = cytotoxic [4] 3.66% [at 6.97 µM] | max response [5] 6.7% | activity change [6] 0.0795% [at 6.97 µM, hits give high values] | cytotoxicity increase [7] -14% [at 6.97 µM] | activity change, negative = cytotoxic [8] 1.49% [at 6.97 µM] | cytotoxicity [9] -20.4% [at 6.97 µM] | cytotoxicity increase [10] -14.3% [at 6.97 µM] | activity change, negative = cytotoxicity [11] 12.5% [at 6.97 µM] | cytotoxicity [13] -11.9% [at 6.97 µM] | cytotoxicity increase [14] -17.5% [at 6.97 µM] | cytotoxicity increase [15] 0.155% [at 6.97 µM] | activity change, negative = cytotoxic [16] 1.78% [at 6.97 µM] | activity change, negative = cytotoxicity [17] 7.93% [at 6.97 µM] | activity change, negative = cytotoxicity [18] 11.8% [at 6.97 µM] | activity change [19] 1.42% [at 6.97 µM, hits give high values] | activity change, negative = cytotoxicity [20] 1.57% [at 6.97 µM]

NC(=O)COCCN1CCN(C(c2ccccc2)c2ccc(Cl)cc2)CC1 (centres undefined)
inactive: Potency [1] | Potency [2] | Potency [3] | Potency [4] | max response [5] 4.08% | Potency [6] | Potency [7] | Potency [8] | Potency [9] | Potency [10] | Potency [11] | Potency [12] | Potency [15] | Potency [16] | Potency [17] | Potency [18] | Potency [20]
